Inconclusive results are not listed. Active and inactive are the calls of the source. The call rests on the fitted dose curve; in most records, active means well fitted activation curve with a large enough effect in the repeat runs; inconclusive means weak or mixed curves; inactive means flat fitted curve, though single readings scatter.
test: A CellTox Green Cytotoxicity Assay to monitor cytotoxicity in HepG2 cells - 24 hour (AID 1224878); settings: CellTox Green fluorescence; series mostly up to 76.8 µM; cytotoxicity: at the top concentration; further: nearly all actives have a fitted effect of over 45% in size
Text: National Center for Advancing Translational Sciences [NCATS]
NIH Chemical Genomics Center [NCGC]
U.S. Environmental Protection Agency [EPA]
National Institutes of Environmental Health Sciences [NIEHS]
National Toxicology Program [NTP]
Cell-based models are critical for drug discovery. Determining the natural cytotoxic effects resulting from test compounds is an essential research activity. A CellTox Green Cytotoxicity Assay to monitor cytotoxicity in real time of continues cell culture during 40 hours of the compound treatment was used to screen Tox21 10K library compounds in HepG2 cells. CellTox Green Cytotoxicity Assay is a nonlytic, homogeneous, biofluorescent method to measure cytotoxicity in cell culture after experimental manipulation. The assay system uses a proprietary asymmetric cyanine dye that is excluded from viable cells but preferentially stains the dead cell's DNA. […] Viable cells produce no appreciable increases in fluorescence. Therefore, the fluorescence signal produced by the binding interaction with dead cell DNA is proportional to cytotoxicity.
The mixture of HepG2 cell suspension and reagents were dispensed at 600cells/6 ul/well in 1536-well tissue culture treated black solid bottom plates using a Multidrop dispenser. After the assay plates were incubated at a 37 C/5% CO2 incubator for 5 hours, 23 nL of compounds dissolved in DMSO, positive and negative controls was transferred to the assay plate by a pintool work station. The plates were incubated at 37 C for 40 hours. The fluorescence intensity were measured at 0h, 8h, 16h, 24h, 32h and 40h time points using ViewLux plate reader during compound treatment.
On the % scale 0 is the no-effect control and ±100 the full control effect.

Compound	cytotoxicity
CCCOC(=O)C(C)O (stereo not given)	4.25% (inactive)
CCCC/C=C\CCCCCCCCCC=O	0.0691% (inactive)
COCCOCCOCCOCCOCCO	-11.5% (inactive)
CC(=O)/C=C/C1C(C)=CCC(C)C1(C)C (stereo not given)	-6.13% (inactive)
O=C(OCC1(COC(=O)c2cccnc2)CCCC(COC(=O)c2cccnc2)(COC(=O)c2cccnc2)C1O)c1cccnc1	1.96% [at 35.3 µM] (inactive)
CN1CCN(CC(=O)N2c3ccccc3C(=O)Nc3cccnc32)CC1	-12.6% [at 6.97 µM] (inactive)
CC1=CCC(C(C)C)=CC1	-6.56% (inactive)
O=S(=O)(O)c1ccc2cc(O)c(S(=O)(=O)O)cc2c1	8.1% (inactive)
Oc1ccccc1-c1nnco1	-14.4% [at 35.3 µM] (inactive)
Cc1ccc(S(=O)(=O)O)c(C)c1	0.816% (inactive)
O=C(CCN1CCN(CCO)CC1)N1c2ccccc2Sc2ccc(C(F)(F)F)cc21	1.3% [at 35.3 µM] (inactive)
CCOCCOCCOCC	1.04% (inactive)
COc1ccc2c(c1OC)C(=O)O[C@@H]2[C@H]1c2c(cc3c(c2OC)OCO3)CCN1C	17.1% [at 35.3 µM] (inactive)
COc1nccnc1NS(=O)(=O)c1ccc(N)cc1	-0.101% [at 35.3 µM] (inactive)
O=C(CS(=O)Cc1ccco1)NC/C=C\COc1cc(CN2CCCCC2)ccn1 (stereo not given)	0.439% [at 35.3 µM] (inactive)
CCCN1C[C@H](CSC)C[C@@H]2c3cccc4[nH]cc(c34)C[C@H]21	-15.2% [at 35.3 µM] (inactive)
N[C@@H](COP(=O)(O)O)C(=O)O	0.599% [at 15.8 µM] (inactive)
CC(CO)c1ccccc1 (stereo not given)	-8.54% (inactive)
CCCCC(CC)COCCO (stereo not given)	-3.81% (inactive)
CCCCCCOC(=O)CC	9.57% (inactive)

Compound	cytotoxicity
O=C(CCNNC(=O)c1ccncc1)NCc1ccccc1	12.4% [at 35.3 µM] (inactive)
COc1ccc(Br)c(C)c1	15.9% (inactive)
CCOc1cc(NC(C)=O)ccc1C(=O)OC	-4.52% [at 35.3 µM] (inactive)
Cc1ccccc1OCC(O)CO (stereo not given)	10.2% [at 35.3 µM] (inactive)
CC(CC=O)CCCC(C)(C)O (stereo not given)	2.46% (inactive)
Nc1ccc2cc(S(=O)(=O)O)cc(O)c2c1	-19.7% (inactive)
CC1COc2ccccc2N1 (stereo not given)	0.866% (inactive)
C=Cc1ccccn1	0.75% (inactive)
O=C(O)Cc1cn(-c2ccccc2)nc1-c1ccc(Cl)cc1	-3.8% [at 35.3 µM] (inactive)
CCN1CCc2nc(N)oc2CC1	-14.9% [at 35.3 µM] (inactive)
C=C(C)C(=O)OCCOP(=O)(O)OCCOC(=O)C(=C)C	-4.59% (inactive)
C=CC(OCC)OCC	8.24% (inactive)
CC(=O)CCCCn1c(=O)c2c(ncn2C)n(C)c1=O	-11.1% [at 35.3 µM] (inactive)
O=C(O)c1cc(Cl)cc([N+](=O)[O-])c1Cl	-0.713% (inactive)
O=C(O)C(=O)Cc1ccccc1	5.82% (inactive)
C[C@@H](O)[C@H]1C(=O)N2C(C(=O)O)=C(SCCN=CN)C[C@H]12	-9.72% [at 35.3 µM] (inactive)
CCCCOCCOC(=O)COc1nc(Cl)c(Cl)cc1Cl	23% (inactive)
Cc1cccc(OCC(O)CNC(C)(C)C)c1C (stereo not given)	0.204% [at 35.3 µM] (inactive)
C=C(C)C(=O)OCc1ccccc1	0.956% (inactive)
CCCC/C=C/C=C\C=O	15.4% (inactive)

From PubChem BioAssay (Tox21)
